Bioassay records (PubChem)
APE1 inh-1 = blocks human APE1 abasic DNA cleavage; recombinant APE1, TAMRA/BHQ-2 abasic DNA cleavage fluorescence; AID 2517; P27695; Potency, µM (titrated, usually from 65.8 µM), inactives show top-dose activity change, negative = inhibition, actives largely listed as inhibitors; hit rate 0.35% among 350,000;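 note: potency is the fitted concentration of half-maximal effect; plate controls were vehicle for no effect and reference inhibitor for full effect; nearly all actives have a fitted effect of over 55% in size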
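Quantitative HTS: incision of a TAMRA/BHQ-2 double-stranded substrate bearing a tetrahydrofuran abasic site by 0.75 nM APE1 raises fluorescence. Substrate 50 nM final, added after 15 min compound preincubation at room temperature; progress as third-minus-first kinetic read difference.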
KAT2A inh = inhibitors of human GCN5L2 histone acetyltransferase. Q92830. GCN5L2 HAT assay, ThioGlo1 CoA-SH fluorescence. Potency, µM (titrated, usually from 58.9 µM), inactives show at the highest dose activity change, negative = inhibition, most hits filed as inhibitors. hit rate 0.21% among 390,000; note: potency is the fitted concentration of half-maximal effect
Target sequence (Q92830 whole entry, looked up): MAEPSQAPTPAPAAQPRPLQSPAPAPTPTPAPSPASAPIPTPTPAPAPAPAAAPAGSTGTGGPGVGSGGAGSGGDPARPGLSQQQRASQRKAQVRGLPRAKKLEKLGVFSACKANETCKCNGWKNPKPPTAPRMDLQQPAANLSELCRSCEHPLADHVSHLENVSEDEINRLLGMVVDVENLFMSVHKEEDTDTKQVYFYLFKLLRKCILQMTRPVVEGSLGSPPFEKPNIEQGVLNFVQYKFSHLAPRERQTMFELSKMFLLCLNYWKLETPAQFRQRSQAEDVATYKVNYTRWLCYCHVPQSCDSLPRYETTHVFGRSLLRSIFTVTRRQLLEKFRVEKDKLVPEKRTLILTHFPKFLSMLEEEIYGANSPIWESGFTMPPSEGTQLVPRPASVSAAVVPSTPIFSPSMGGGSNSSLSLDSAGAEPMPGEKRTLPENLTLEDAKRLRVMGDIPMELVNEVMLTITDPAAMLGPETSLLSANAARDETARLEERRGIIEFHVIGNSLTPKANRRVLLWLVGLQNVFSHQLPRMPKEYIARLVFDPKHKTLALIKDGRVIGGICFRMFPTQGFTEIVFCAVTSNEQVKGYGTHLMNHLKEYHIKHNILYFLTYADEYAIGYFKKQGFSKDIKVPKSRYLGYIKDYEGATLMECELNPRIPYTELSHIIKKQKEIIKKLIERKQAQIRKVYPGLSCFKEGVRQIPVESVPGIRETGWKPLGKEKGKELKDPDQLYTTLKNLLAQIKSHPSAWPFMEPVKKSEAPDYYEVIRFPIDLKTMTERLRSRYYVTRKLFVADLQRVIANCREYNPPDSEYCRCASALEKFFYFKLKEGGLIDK
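qHTS, 1536-well. 20nM enzyme, pH 7.5 HEPES/EDTA/Tween-20 buffer; 15 min compound preinc., RT. Start: 75uM H3(1-25), 70uM AcCoA, 50uM ThioGlo1. Read Ex340/Em540 at t=0 (autofluorescence flag) and t=20 min.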
FEN1 inhibitor = inhibitors of human flap endonuclease 1. AID 588795. P39748. Potency, µM (top dose mostly 114 µM), without a hit: top-dose activity change, negative = inhibition, actives largely listed as inhibitors. Recombinant FEN1 flap cleavage, fluorescence, 15 min. hit rate 0.35% among 390,000; note: potency is the fitted concentration of half-maximal effect; nearly all actives have a fitted effect of over 65% in size
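Quantitative HTS format: each compound was titrated, incubated with 10 nM nuclease for 15 min at room temperature, then challenged with flap substrate at 50 nM final. Signal change over 15 min gave concentration–effect curves.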
BLM helicase inh = inhibitors of human Bloom syndrome helicase BLM; P54132; recombinant BLM DNA unwinding, fluorescence dequenching; Potency, µM (top dose mostly 56.1 µM), for inactives: at the top dose activity change, negative = inhibition, most hits filed as inhibitors; hit rate 0.2% among 350,000; AID 2528;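 note: potency is the fitted concentration of half-maximal effect; plate controls were vehicle for no effect and no enzyme for full effect; nearly all actives have a fitted effect of over 35% in size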
PI5P4Ka inh = PI5P4K alpha (human) kinase inhibition | P48426 | PI5P4Kalpha enzyme, ADP-Glo luminescence, 60 min; stronger effect = lower value | max response, % | hit rate 1.2% among 330,000 | AID 652105; active = max response of -50% or lower; inconclusive = between -30% and -50%; inactive = -30% or higher; note: value at the top dose of about 77 µM
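Controls without substrate or without enzyme flank wells where PI5P4Kalpha converts substrate using 5 microM ATP (final). Incubation lasts 60 minutes at room temperature; ADP formed is read by ADP-Glo luminescence.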
RECQ1 inh = blocks DNA unwinding by human RECQ1; RECQ1 DNA unwinding, red fluorescence kinetic read; Potency, µM (doses to about 57.3 µM), for the others: top-dose activity, negative = inhibition, actives largely listed as inhibitors; hit rate 0.54% among 240,000; AID 2549;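 note: potency is the fitted concentration of half-maximal effect; plate controls were vehicle for no effect and no enzyme for full effect; nearly all actives have a fitted effect of over 30% in size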
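RECQ1T1 50 nM; forked duplex (20 bp + 30-nt ss tails) 200 nM, ATP 2 mM final; pH 8.0, 2 mM MgCl2, 2.5 ug/ml poly(dI-dC); 15 min compound preincubation; discontinuous kinetic read over 2 h at RT.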
APE1 dye cs = DNA dye displacement counter-screen activity | shares compounds with APE1 inh-1 | DNA fluorescent dye displacement counterscreen, fluorescence | Potency, µM (series often up to 28.5 µM), without a hit: top-dose activity change, negative = inhibition, actives largely listed as inhibitors | hit rate 7% among 480 | AID 2564;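 note: loss of thiazole orange fluorescence as the dye is displaced from duplex DNA; potency is the fitted concentration of half-maximal effect; 0% = ThO with dsDNA and no compound and -100% = ThO without dsDNA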
Endo IV inh = blocks E. coli endonuclease IV DNA cleavage; E. coli Endo IV, fluorogenic AP-site DNA cleavage; AID 2565; Potency, µM (doses to about 27.1 µM), without a hit: at the highest dose activity change, negative = inhibition, actives largely listed as inhibitors; hit rate 4% among 560; shares compounds with APE1 inh-1;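 note: potency is the fitted concentration of half-maximal effect; plate controls were uninhibited enzyme wells for no effect and no enzyme buffer wells for full effect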
APE1 inh-2 = APE1 (human) endonuclease inhibition, confirmation. shares compounds with APE1 inh-1. purified APE1, fluorogenic abasic-site DNA cleavage. Potency, µM (doses to about 57.1 µM), without a hit: at the top dose activity change, negative = inhibition, hits mostly inhibitors. hit rate 44% among 750; note: potency is the fitted concentration of half-maximal effect; nearly all actives have a fitted effect of over 30% in size
APE1 FP = displaces DNA from human APE1 in FP assay | AID 2573 | APE1 binding to TAMRA-labelled double-stranded DNA, fluorescence polarization displacement | hit rate 7% among 480 | Potency, µM (highest dose often 28.5 µM), for inactives: at the highest dose activity, negative = inhibition, usual class: inhibitors | shares compounds with APE1 inh-1; note: potency is the fitted concentration of half-maximal effect
The depositor's hits bear a star; i = inactive; ? = inconclusive; / = not tested or not shown; ! = not active in a repeat; [ ] = another dose, or the depositor's remark. Shown are actives, neighbours in structure and some others; about 1.5% of the full set was active somewhere. Unless noted, calls come from the whole dose curve; as a rule, active = well fitted curve in the direction sought with a large enough effect; inconclusive = small, poorly fitted or top-dose-only effect, or another doubt; inactive = no such curve, though single readings can be large; an effect the other way counts as inactive or inconclusive. Unless noted, % is set by controls: 0 for no effect and ±100 for the full control effect.

SMILES	APE1 inh-1	KAT2A inh	FEN1 inhibitor	BLM helicase inh	PI5P4Ka inh	RECQ1 inh	APE1 inh-2	others
COc1cccc(/C=C2\SC(=O)NC2=O)c1OCc1ccc(C(=O)O)cc1	?	-3%	-2%	-1%	-87*	i	-22%
CC(C)(C)C(=O)Cn1ncc(Cl)c(Cl)c1=O	0%	-1%	18%	-4%	1	-1%	/
CC(C)(C)n1ncc2c(=O)n(Cc3ccccc3F)cnc21	-8%	/	-6%	/	/	/	/
COc1cc(-c2nnc(SCCOc3ccc(Cl)cc3)o2)cc(OC)c1OC	/	-4%	-6%	-3%	/	/	/
O=C(Nc1cc(C(=O)Nc2ccc(S(=O)(=O)O)cc2S(=O)(=O)O)cc(C(=O)Nc2ccc(S(=O)(=O)O)cc2S(=O)(=O)O)c1)Nc1cc(C(=O)Nc2ccc(S(=O)(=O)O)cc2S(=O)(=O)O)cc(C(=O)Nc2ccc(S(=O)(=O)O)cc2S(=O)(=O)O)c1	7.9µM*	-20%	-119%	?	/	-1%	2.5µM*	Endo IV inh=?
Cc1c(Br)c(O)c(Br)c2sc(=O)oc12	?	-25%	?	-15%	-69*	22µM*	-7%[24.4 µM]	APE1 dye cs=4%;Endo IV inh=16%;APE1 FP=1%
C(=C\c1ccnc2ccccc12)/c1ccc(-[n+]2cc[n+](-c3ccc(/C=C/c4ccnc5ccccc45)cc3)cc2)cc1	/	/	0%	/	/	/	/
CC1(C)CC(=O)c2cc(C(=O)Nc3ccccc3)c(=O)[nH]c2C1	/	/	-2%	/	/	/	/
COc1ccccc1CNc1ncnc2ccc(-c3ccoc3)cc12	-3%	-20%	/	-2%	/	-14%	/
CC(C)(C)n1ncc2c(=O)n(Cc3ccccc3SC(F)(F)F)cnc21	-5%	/	-26%	/	/	/	/
CCNC(=S)N(Cc1ccco1)Cc1cc2cc3c(cc2[nH]c1=O)OCCO3	2%	0%	-7%	-2%	1	-8%	/
CC(=O)c1nn(-c2cccc(Br)c2)cc1C(=O)c1ccccc1	?	-2%	-1%	-3%	-1	i	-7%[24.4 µM]	APE1 dye cs=-7%;Endo IV inh=7%;APE1 FP=4%
C=CC1=C(C(=O)O)N2C(=O)[C@@H](NC(=O)/C(=N\OCC(=O)O)c3csc(N)n3)[C@@H]2SC1	/	0%[21.4 µM]	/	-3%[21.4 µM]	/	-2%[25.9 µM]	13µM*	APE1 dye cs=-4%;Endo IV inh=25%;APE1 FP=2%
COc1ccc(CNc2ncnc3ccc(-c4ccoc4)cc23)c(OC)c1	-2%	-19%	/	4%	/	-4%	/
CCN(CC)c1ccc(-c2nnc(SCC(=O)Nc3ccccc3C#N)n2-c2ccccc2)cc1	?	-4%	12%	-12%	-8	-20%	?	APE1 dye cs=4%;Endo IV inh=?;APE1 FP=9%
O=C(O)c1cccc(-n2cccc2/C=C2/NC(=O)N(Cc3ccccc3F)C2=O)c1	13µM*	-9%	-2%	-6%	-6	?	?
Cn1nc(-c2ccc(Cl)cc2)nc2c(=O)n(C)c(=O)nc1-2	?	-5%	-21%	5.6µM*	/	1.6µM*	/
O=Cc1ccc2oc3nc4n(c(=O)c3c(=O)c2c1)CCCS4	?	?	50µM*	28µM*	-73*	13µM*	32µM*
Cc1noc(C)c1-c1ccc2ncnc(NCc3cccs3)c2c1	14µM*	-16%	/	-9%	/	3%	32µM*	APE1 dye cs=?;Endo IV inh=-52%[57.1 µM];APE1 FP=36%[57.1 µM]
CCc1ccc2[nH]c(=O)c(CN(Cc3ccco3)Cc3nnnn3Cc3ccco3)cc2c1	/	/	-21%	/	/	/	/
O=C1CCCC(O)=C1N=Nc1cccc(C(=O)O)c1	10µM*	-26%	?	-2%	?	32µM*	13µM*	APE1 dye cs=0%;Endo IV inh=79%;APE1 FP=-14%
CC[C@H](C)[C@H](NC(=O)[C@H](C)NC(=O)CNC(=O)[C@H](CCCN=C(N)N)NC(=O)[C@H](C)NC(=O)[C@H](CC(C)C)NC(=O)[C@H](CCC(=O)O)NC(=O)[C@H](CC(C)C)NC(=O)[C@H](C)NC(=O)[C@@H](N)CCC(=O)O)C(=O)N[C@@H](Cc1ccccc1)C(=O)N[C@@H](CCC(N)=O)C(=O)N[C@@H](C)C(=O)O	2%	0%	/	-4%	/	0%	/
Cn1c(=O)c2c(ncn2CC(=O)N/N=C/c2c[nH]c3ccccc23)n(C)c1=O	8%	2%	/	-4%	/	-6%	?
Cc1c(C(N)=O)c(-c2ccccc2)nn1-c1ccccc1	0%	1%	-2%	3%	0	3%	/
CC(=O)Oc1cc(-c2coc3cc(OC(C)=O)c(OC(C)=O)c(OC(C)=O)c3c2=O)cc(OC(C)=O)c1OC(C)=O	0.32µM*	-3%	/	11µM*	/	1µM*	1.1µM*	Endo IV inh=21%[57.1 µM]
COc1ccc(C(=O)CSc2nnc(-c3ccco3)c(-c3ccco3)n2)cc1	18µM*	-27%	?	?	-57*	-26%	?	APE1 dye cs=?;Endo IV inh=1%;APE1 FP=?
Nc1ncc(N=Nc2cc(C(=O)O)ccc2Cl)s1	8.9µM*	-3%	?	-3%	-54*	?	?	APE1 dye cs=-6%;Endo IV inh=96%;APE1 FP=?
O=C(O)/C=C/c1ccc(O)c(O)c1	?	1%	-3%	-10%	?	-6%	?	APE1 dye cs=-3%[57.1 µM];Endo IV inh=204%[57.1 µM];APE1 FP=5%[57.1 µM]
Cc1ccc(NC(=O)CSc2nc3ccccc3c3nc(CCc4c(C)n[nH]c4C)nn23)cc1F	5%	-5%	-5%	?	/	-12%	?
